# PubChem BioAssay (NCATS)
# Records with an inconclusive call do not appear. Where a call stands in place of a potency, no number is given. A number with no mark means an inactive call. The source made the active and inactive calls. The call rests on the fitted dose curve; in most records, active means well fitted inhibition curve with a large enough effect; inconclusive means small, poorly fitted or top-dose-only effect; inactive means flat fitted curve, though single readings scatter.
# What was measured:
# [1] = qHTS profiling for inhibitors of Plasmodium falciparum proliferation (AID 504749); further: nearly all actives have a fitted effect of over 60% in size; details: P. falciparum in erythrocytes, SYBR Green DNA, 72 h
# Procedure, shortened: (§1)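 Fluorescence of SYBR Green-bound parasite DNA, read at 485/535 nm, served as the growth measure. Infected erythrocytes were cultured with compound 72 h; artemisinin (0.29 uM) and DMSO wells defined the normalization range.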
# 3D7 = test: as above; details: P. falciparum in erythrocytes, SYBR Green DNA, 72 h; series mostly up to 28.7 µM
# Procedure, shortened: as §1
# 7G8 = test: as above; details: P. falciparum in erythrocytes, SYBR Green DNA, 72 h; series mostly up to 28.7 µM
# Procedure, shortened: as §1
# AA1029 = test: as above; details: P. falciparum in erythrocytes, SYBR Green DNA, 72 h; series mostly up to 28.7 µM
# Procedure, shortened: as §1
# AS120 = test: as above; details: P. falciparum in erythrocytes, SYBR Green DNA, 72 h; series mostly up to 28.7 µM
# Procedure, shortened: as §1
# ATS189 = test: as above; details: P. falciparum in erythrocytes, SYBR Green DNA, 72 h; series mostly up to 28.7 µM
# Procedure, shortened: as §1
# ATS95 = test: as above; details: P. falciparum in erythrocytes, SYBR Green DNA, 72 h; series mostly up to 28.7 µM
# Procedure, shortened: as §1
# C2A = test: as above; details: P. falciparum in erythrocytes, SYBR Green DNA, 72 h; series mostly up to 28.7 µM
# Procedure, shortened: as §1
# CP185 = test: as above; details: P. falciparum in erythrocytes, SYBR Green DNA, 72 h; series mostly up to 28.7 µM
# Procedure, shortened: as §1
# CP191 = test: as above; details: P. falciparum in erythrocytes, SYBR Green DNA, 72 h; series mostly up to 28.7 µM
# Procedure, shortened: as §1
# CP192 = test: as above; details: P. falciparum in erythrocytes, SYBR Green DNA, 72 h; series mostly up to 28.7 µM
# Procedure, shortened: as §1
# CP194 = test: as above; details: P. falciparum in erythrocytes, SYBR Green DNA, 72 h; series mostly up to 28.7 µM
# Procedure, shortened: as §1
# [2] = at 28.7 µM (top of the series), parasite line A
# [3] = at 28.7 µM (top of the series), parasite line B
# [4] = at 12.8 µM (top of the series), parasite line A
# [5] = at 12.8 µM (top of the series), parasite line B
# Potency means the concentration at half of the fitted maximal effect.
SMILES,"activity, negative = inhibition [1, 2] [%]","activity, negative = inhibition [1, 3] [%]",Potency (3D7),Potency (7G8),Potency (AA1029),Potency (AS120),Potency (ATS189),Potency (ATS95),Potency (C2A),Potency (CP185),Potency (CP191),Potency (CP192),Potency (CP194),"activity, negative = inhibition [1, 4] [%]","activity, negative = inhibition [1, 5] [%]",Potency ([1]; parasite line A),Potency ([1]; parasite line B)
Cc1ncc(C[n+]2csc(CCOP(=O)(O)OP(=O)(O)O)c2C)c(N)n1,-0.174,5.83,inactive,inactive,inactive,inactive,inactive,inactive,inactive,inactive,inactive,inactive,inactive,–,–,–,–
CSCCC(N)C(=O)O (stereo unspecified),6.14,15.2,inactive,inactive,inactive,inactive,inactive,inactive,inactive,inactive,inactive,inactive,–,–,–,–,–
O=C(O)[C@H]1CN(C/C=C/P(=O)(O)O)CCN1,5.03,6.62,inactive,inactive,inactive,inactive,inactive,inactive,inactive,inactive,inactive,inactive,inactive,–,–,–,–
COC(=O)CC[C@H](N)C(=O)O,18.1,11.5,inactive,inactive,inactive,inactive,inactive,inactive,inactive,inactive,inactive,inactive,inactive,–,–,–,–
CC1C(=O)CC2C3(C)CCC2(C(C)C(=O)O)C(=O)C13 (stereo unspecified),5.64,13.7,inactive,inactive,inactive,inactive,inactive,inactive,inactive,inactive,inactive,inactive,inactive,–,–,–,–
NCC(O)CC(=O)O (stereo unspecified),13,3.91,inactive,inactive,inactive,inactive,inactive,inactive,inactive,inactive,inactive,inactive,inactive,–,–,–,–
O=P(O)(O)OC[C@H](O)CO,-1.1,9.77,inactive,inactive,inactive,inactive,inactive,inactive,inactive,inactive,inactive,inactive,inactive,–,–,–,–
O=C(NCCNCC(O)COc1ccc(O)cc1)N1CCOCC1 (stereo unspecified),8.13,8.21,inactive,inactive,inactive,inactive,inactive,inactive,inactive,inactive,inactive,inactive,inactive,–,–,–,–
OCl,10.5,2,inactive,inactive,inactive,inactive,inactive,inactive,inactive,inactive,inactive,inactive,inactive,–,–,–,–
CC(=O)Oc1cc(C(F)(F)F)ccc1C(=O)O,–,–,inactive,inactive,inactive,inactive,inactive,inactive,inactive,inactive,inactive,inactive,inactive,7.13,12.5,–,–
CCCCC(CC)CCC(CC(C)C)OS(=O)(=O)O (stereo unspecified),-0.0494,5.85,inactive,inactive,inactive,inactive,inactive,inactive,inactive,inactive,inactive,inactive,inactive,–,–,–,–
O=C1NCCN1c1ncc([N+](=O)[O-])s1,–,–,inactive,inactive,inactive,inactive,inactive,inactive,inactive,inactive,inactive,inactive,inactive,-20,-14.4,–,–
[O-][N+](=Nc1ccccc1)c1ccccc1,-5.95,-6.73,inactive,inactive,inactive,inactive,inactive,inactive,inactive,inactive,inactive,inactive,inactive,–,–,–,–
CN=C1C=CC(=C(c2ccc(N(C)C)cc2)c2ccc(N(C)C)cc2)C=C1,–,–,0.708 µM (active),0.282 µM (active),0.708 µM (active),1 µM (active),0.447 µM (active),1.12 µM (active),0.447 µM (active),0.447 µM (active),0.282 µM (active),0.849 µM (active),0.953 µM (active),–,–,0.562 µM (active),0.398 µM (active)
